Bioassay records deposited in PubChem by National Center for Advancing Translational Sciences (NCATS).
KB-V1 MDR tox = kills drug-selected multidrug resistant KB-V1 cells; KB-V1 MDR cells viability, CellTiter-Glo, 72 h; Potency, µM (series often up to 46.1 µM), most hits filed as cytotoxic; 3.4% of 400,000 active; further: on the % scale 0 is the no-effect control and ±100 the full control effect; nearly all actives have a fitted effect of over 60% in size
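Luminescent ATP read-out (CellTiter-Glo, 10 min) measures survival of drug-selected KB-V1 MDR cells after 72 h, 37 degrees C compound exposure. Medium: phenol-red-free DMEM, 10% FBS. Values from fitted concentration-response curves.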
VP16 counter = counter-screen for ROR gamma inhibitors: Gal4-VP16 reporter. AID 2546. Drosophila S2 Gal4-VP16 UAS-luciferase, luminescence, 20 h. 3.5% of 310,000 active. Potency, µM (highest dose often 53.6 µM), without a hit: at the highest dose activity, negative = inhibition, actives largely listed as inhibitors;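 further: Gal4-VP16 expression switched on by copper sulfate through the metallothionein promoter; on the % scale 0 is the no-effect control and ±100 the full control effect; nearly all actives have a fitted effect of over 50% in size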
RORgamma inh = ROR gamma (mouse) transcription inhibition. 5.4% of 310,000 active. Drosophila S2 Gal4-RORgamma UAS-luciferase reporter, 20 h. Potency, µM (doses to about 53.6 µM), inactives show at the top dose activity change, negative = inhibition, hits mostly inhibitors; further: on the % scale 0 is the no-effect control and ±100 the full control effect; nearly all actives have a fitted effect of over 60% in size
Target sequence (P51450 whole entry, looked up, the tested form may be a part): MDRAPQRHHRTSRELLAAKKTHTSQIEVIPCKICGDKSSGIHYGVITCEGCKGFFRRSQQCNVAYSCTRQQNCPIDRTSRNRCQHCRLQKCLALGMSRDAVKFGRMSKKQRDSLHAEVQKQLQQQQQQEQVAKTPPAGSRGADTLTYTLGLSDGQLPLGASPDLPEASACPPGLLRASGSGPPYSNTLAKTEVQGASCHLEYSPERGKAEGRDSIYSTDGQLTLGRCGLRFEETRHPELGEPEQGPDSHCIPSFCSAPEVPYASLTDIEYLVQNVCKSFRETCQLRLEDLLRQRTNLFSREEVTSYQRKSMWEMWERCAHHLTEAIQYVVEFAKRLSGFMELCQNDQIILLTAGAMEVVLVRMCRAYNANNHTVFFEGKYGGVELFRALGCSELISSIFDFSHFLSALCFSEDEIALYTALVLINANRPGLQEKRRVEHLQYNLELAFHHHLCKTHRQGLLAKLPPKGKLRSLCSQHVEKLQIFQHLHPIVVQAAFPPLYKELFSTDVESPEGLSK
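Luminescence from a UAS-regulated Photinus luciferase reporter in stably transfected Drosophila Schneider cells is measured; decreased signal marks ROR gamma inhibition. Fusion expression is induced by 700 uM copper sulfate for 20 hr.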
KB-3-1 cytotox = kills parental KB-3-1 adenocarcinoma cells; KB-3-1 viability, CellTiter-Glo ATP luminescence, 72 h; Potency, µM (doses to about 46.1 µM), actives largely listed as cytotoxic; 1.4% of 400,000 active; AID 1347075; further: on the % scale 0 is the no-effect control and ±100 the full control effect; nearly all actives have a fitted effect of over 60% in size
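Multi-concentration cytotoxicity screen in KB-3-1 cells grown in DMEM lacking phenol red with 10% FBS. After 72 h at 37 °C with compound, ATP-dependent luminescence was recorded.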
SW480 rereplic = inducers of DNA re-replication in SW480 colon cancer cells | AID 624297 | SW480 DNA re-replication, Hoechst DNA content imaging, 48 h | Potency, µM (series often up to 46.1 µM), inactives show at the top dose re-replication activation, usual class: activators | 1.8% of 340,000 active; further: % of control where 0% means no effect; nearly all actives have a fitted effect of over 55% in size
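SW480 cells exposed to compounds for 48 hr at 37 C, 5% CO2, then Hoechst-stained 40 min. Nuclear DNA content imaged by fluorescence scanning (405 nm excitation, 500-530 nm emission); re-replication scored as increased high-intensity nuclei.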
MCF10A rerep = inducers of DNA re-replication in MCF 10A breast cells. MCF 10A DNA re-replication, Hoechst nuclear intensity, 48 h. Potency, µM (highest dose often 46.1 µM), inactives show at the top dose activity, positive = re-replication, most hits filed as activators. 2.9% of 350,000 active. AID 624296; further: % of control where 0% means no effect; nearly all actives have a fitted effect of over 50% in size
* hit, by the source's call; i = inactive; ? = inconclusive; . = no result given; [ ] = dose if it differs, or a comment. The list is not random: actives were taken first. Their share in the collection is about 10%. The call rests on the fitted dose curve; in most records, active means well fitted curve in the direction sought with a large enough effect; inconclusive means small, poorly fitted or top-dose-only effect, or another doubt; inactive means no such curve, though single readings can be large; an effect the other way counts as inactive or inconclusive. Potency means the concentration at half of the fitted maximal effect.

SMILES	KB-V1 MDR tox	VP16 counter	RORgamma inh	KB-3-1 cytotox	SW480 rereplic	MCF10A rerep
CCn1cnc2c(=O)oc3ccc(S(=O)(=O)Nc4ccc(OC)cc4)cc3c21	i	.	.	i	.	.
O=S(=O)(c1ccc(NC(=S)N/N=C/c2cccc(Oc3ccccc3)c2)cc1)N1CCOCC1	i	-7%	0.89µM*	i	?	0%
O=C(Nc1ccccc1)c1ccccc1NC(=O)c1ccccc1[N+](=O)[O-]	i	.	.	i	-6%	1%
COc1ccc(C(=O)/C(C#N)=N/Nc2cccc([N+](=O)[O-])c2)cc1	5.8µM*	-3%[10 µM]	?	?	?	?
O=c1c(-c2ccc(F)cc2)nc2cnc(N3CCNCC3)nc2n1Cc1ccc(F)cc1	.	?	14µM*	.	.	.
CCCCNC(=O)C(CC)Sc1nc2ccccc2c(=O)n1Cc1ccco1 (configuration not stated)	i	.	.	i	.	.
COCCNc1nc(-c2cc(F)ccc2C)c2sc(-c3ccccc3)cc2n1	i	.	.	i	.	.
COC(=O)Nc1ccc(Cl)c(Cl)c1	.	0%	6%	.	.	.
Cc1ccc(/C=C/C(=O)c2cc(Br)ccc2OC(=O)c2ccco2)cc1	?	2%[0.365 µM]	?	i	?	16µM*
CN(CC(=O)Nc1ccc(F)cc1)C(=O)CSc1nnc(Cc2ccccc2)o1	16µM*	.	.	i	-3%	4%
Cc1cc(C)nc(N/N=C/c2cccc(Cl)c2)n1	i	6%	11µM*	i	-38%	-6%
COc1ccc(-c2ccnc3nc(N4CCN(c5ccccc5)CC4)nn23)cc1	21µM*	-5%	-5%	?	-7%	?
O=C(Nc1nc2ccccc2s1)C1c2ccccc2Oc2ccccc21	18µM*	?	11µM*	i	?	?
CC(=O)C(Cc1ccccc1)NC(=O)CCl (configuration not stated)	i	-18%	0%	?	1%	13%
COCCN1C(=O)CN(S(C)(=O)=O)CC1(C)C(=O)Nc1c(C)cccc1C (configuration not stated)	i	.	.	i	.	.
N#Cc1cccc(CS(=O)(=O)c2nnnn2C2CCCCC2)c1	.	6%	-42%	.	.	.
Cc1ccc(-c2nc3ccccc3c(=O)n2O)cc1	i	14µM*	?	i	3%	17%
COc1cc(/C=C/C(=O)O)cc(OC)c1O	i	.	.	i	7%	5%
COc1cccc(CNC(=O)CCCN2C(=O)CSc3c2c(C)nn3-c2ccccc2)c1	i	.	.	i	.	.
CCOC(=O)C1(C)CCN1C(=O)/C=C/c1ccccc1 (configuration not stated)	i	.	.	i	.	.
Cc1[nH]nc2oc(=O)c(CCO)c(C)c12	i	0%	3%	i	16µM*	?
COc1ccc(/C(N)=N/OC(=O)N2CCOCC2)cc1	i	-21%	-39%	i	?	21µM*
COC(=O)c1ccc(Cl)cc1NC(=O)N1CC=C(c2c[nH]c3ccccc23)CC1	i	.	.	i	.	.
CC12CC(O)C3C(CCC4=CC(=O)CCC43C)C1CCC2=CCO (configuration not stated)	18µM*	.	.	?	-3%	14%
NC1CCc2ccc([N+](=O)[O-])cc21 (configuration not stated)	i	.	.	i	.	.
SMILES	KB-V1 MDR tox	VP16 counter	RORgamma inh	KB-3-1 cytotox	SW480 rereplic	MCF10A rerep
CC1CCN(c2ccc(NC(=O)c3ccc([N+](=O)[O-])o3)cc2)CC1	10µM*	.	.	5.2µM*	9.2µM*	3.3µM*
CC1CCN(S(=O)(=O)c2ccc3c(c2)c(=O)c(C(=O)NCc2ccco2)cn3C)CC1	9.2µM*	-3%	68%	?	4%	12%
COc1ccc(NC(=O)c2cn3c4c(ccc(Cl)c4c2=O)OC(C)C3)cc1OC (configuration not stated)	i	.	.	i	.	.
COc1ccc(C(CCNCc2ccc(OC)c(OC)c2)c2ccc(F)cc2)cc1 (configuration not stated)	i	-4%	-2%	i	?	5%
COc1cccc(NC(=O)c2cc(-c3cccnc3)nc3c(Cl)cccc23)c1	2.9µM*	0%	-3%	i	16%	?
CCCOCc1ccc(O)c2ncccc12	?	3.5µM*	1.3µM*	?	5.8µM*	18%
Cc1ccc(C)c(S(=O)(=O)N2CCCC2CNC(=O)C(=O)Nc2ccccc2)c1 (configuration not stated)	i	.	.	i	.	.
CN(C)c1ccc(/C=N/NC(=S)NCc2ccccc2)cc1	i	2.8µM*	0.45µM*	i	-2%	?
O=C(NC1CCCCC1)C(c1ccc2ncccc2c1)N(Cc1ccccc1)C(=O)c1cccs1 (configuration not stated)	23µM*	-4%	-6%	i	?	?
CCC(NC(=O)c1ccc([N+](=O)[O-])cc1[N+](=O)[O-])c1ccccc1 (configuration not stated)	i	3%	-15%	i	16%	-6%
COc1ccc(NC(=O)CSc2oc(-c3ccc(F)cc3)nc2S(=O)(=O)c2ccc(C)cc2)c(OC)c1	i	.	.	i	.	.
CC1CN(C(=O)/C=C/c2ccc([N+](=O)[O-])s2)CC(C)O1 (configuration not stated)	8.2µM*	?	?	?	8.2µM*	?
CCN(CC)c1ccc(/C=N/Nc2nc(C)cc(=O)[nH]2)c(O)c1	?	3.2µM*	5µM*	1.2µM*	?	8.2µM*
COc1ccc(/C(=C\C(=O)O)c2nccc3cc(OC)c(OC)cc23)cc1OC	.	-1%	-7%	.	.	.
Cc1ccc(N2C(=S)N=C(Nc3ccccc3C)C23CCOC(C)(C)C3)cc1 (configuration not stated)	i	13µM*	4.5µM*	i	18%	4%
Cc1ccc(Cl)cc1NC(=O)Cn1c(=O)n(CCCS(=O)(=O)C2CCCCC2)c(=O)c2ccccc21	i	.	.	i	.	.
CC1=NN(C(N)=S)C(=O)C1N=Nc1ccc(Br)cc1 (configuration not stated)	?	1.3µM*	0.45µM*	?	-3%	13%
CN(C)C(=S)Nc1cccc(C(F)(F)F)c1	i	4%	-37%	i	-1%	0%
Cc1csc(N/N=C/c2ccccn2)n1	?	1.1µM*	0.35µM*	?	3.7µM*	?
COc1ccc(C2=C/C(=C\c3cccc(OC(C)=O)c3)C(=O)O2)cc1	?	?	7.1µM*	i	2%	3%
CC1CCCN(CCCNC(=O)c2coc3nc4ccccc4nc23)C1 (configuration not stated)	?	-4%	-38%	i	-5%	21%
